Source: PubChem BioAssay (several laboratories)
Rows were chosen to be rich in hits. Some 1.9% of all compounds tested hit in one or more screens of this group.
PG9 Ab binder – binders of HIV-1 gp120 antibody PG9, primary screen, biochemical, TR-FRET; AID 624416, 2012; inhibition, % at 6.7 µM; 0.43% of 360,000 active; TR-FRET gp120-PG9 antibody binding; in the data active = inhibition above about 8.5%
ZTA DNA inh – blocks Epstein-Barr virus ZTA, an EBNA-1 counter-screen; P03206; ZTA-DNA binding, fluorescence polarization; inhibition, % at 11 µM; 0.15% of 320,000 active; AID 2234; in the data active = inhibition above about 33%
Rev-erbA mod – modulators of Rev-erb alpha DNA binding, primary screen, biochemical, FITC-DNA, fluorescence polarization, uHTS | Rev-erbα–FITC-DNA binding, 90 min | activity, % at 10 µM | 0.79% of 370,000 active;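 active = activity above about 14%, limit read from the data; passing the limit was not always enough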;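 also: 0% = DMSO wells with 35 nM protein and 100% = DMSO wells with 750 nM protein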
Target sequence (P20393 whole entry, looked up): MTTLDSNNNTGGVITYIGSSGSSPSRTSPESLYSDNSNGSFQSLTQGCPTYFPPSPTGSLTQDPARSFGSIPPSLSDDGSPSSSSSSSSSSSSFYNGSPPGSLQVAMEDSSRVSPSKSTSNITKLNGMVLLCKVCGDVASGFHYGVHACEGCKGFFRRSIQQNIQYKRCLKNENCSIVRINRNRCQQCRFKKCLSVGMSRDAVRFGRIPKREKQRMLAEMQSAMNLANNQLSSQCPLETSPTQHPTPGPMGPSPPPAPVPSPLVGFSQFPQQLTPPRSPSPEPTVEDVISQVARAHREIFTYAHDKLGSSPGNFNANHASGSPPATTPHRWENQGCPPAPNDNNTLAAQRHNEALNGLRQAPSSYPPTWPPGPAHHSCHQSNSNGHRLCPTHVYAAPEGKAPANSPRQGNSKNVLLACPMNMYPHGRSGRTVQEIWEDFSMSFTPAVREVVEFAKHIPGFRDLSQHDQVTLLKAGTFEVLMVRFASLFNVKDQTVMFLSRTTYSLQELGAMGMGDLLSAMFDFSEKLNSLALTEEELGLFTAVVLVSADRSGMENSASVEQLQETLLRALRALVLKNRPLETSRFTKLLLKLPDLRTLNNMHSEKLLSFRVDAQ
EBNA-1 inh – EBNA-1 DNA-binding inhibitors, primary screen, biochemical, fluorescence polarization | inhibition, % at 14.8 µM | 0.34% of 300,000 active; in the data active = inhibition above about 28%
aDG glyco act – activators of alpha-DG glycosylation, primary screen, uHTS, Pro5-aDG cells, AlphaScreen; activation, % at 10 µM; alpha-DG glycosylation AlphaScreen (IIH6); 0% Pro5, 100% B10-LARGE cell signal; 0.22% of 360,000 active;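 active = activation of at least 8% versus controls, or a plate z-score of at least 8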;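 also: Pro5 are CHO cells carrying HIG-tagged alpha-DG that lacks glycosylation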
p47phox inh – p47phox/p22phox peptide binding inhibitors, primary screen, biochemical, uHTS, NADPH oxidase regulatory subunit | fluorescence polarization, 2 h | inhibition, % at 24.7 µM | 0.53% of 220,000 active;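 active = inhibition above about 30%, limit read from the data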;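 also: 0% = p47phox with labelled peptide and 100% = labelled peptide alone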
Numbers without * were called inactive; . = no result given; + = active, no number.

SMILES	PG9 Ab binder	ZTA DNA inh	Rev-erbA mod	EBNA-1 inh	aDG glyco act	p47phox inh
Fc1cc(F)c(CSc2nnc(-c3cccnc3)n2Cc2ccccc2)cc1F	.	.	-4	.	.	.
Cc1ccc(Cn2cc(CN3[C@H](Cc4ccccc4)COc4cc(Br)ccc4S3(=O)=O)nn2)cc1	.	.	-7	.	.	.
CCC(=O)OCC(=O)[C@@]1(OC(=O)CC)[C@@H](C)CC2C3CCC4=CC(=O)C=C[C@]4(C)[C@@]3(F)[C@@H](O)C[C@@]21C (stereo not given in full)	.	.	-7	.	.	.
CC(C)CNc1nc(Oc2ccc(=O)[nH]n2)nc(N(C)C)n1	-1	5	-5	-1	0	+
COCCCNC(=O)C[C@H]1C[C@@]2(C(=O)OC)C(=C[C@H](COCc3ccccc3)O[C@@H]2C)N(Cc2ccc(Cl)cc2Cl)C1=O	.	.	3	.	.	.
CCc1ccc(S(=O)(=O)Nc2cc(SCC(=O)O)c(O)c3ccccc23)cc1	2	2	3	0	8.1*	-2
Cc1ccc(Nc2nc(N)nc(CN3CCc4ccccc4C3)n2)cc1	0	-22	1	-6	0	77*
O=c1c2ccccc2sn1-c1nccs1	0	.	3	.	0	104*
Clc1ccc(/C=N/Nc2nc(Cl)nc3ccccc23)cc1	0	8	5	7	2	70*
C#CCOCCOCCOCCNc1nc(N2CCN(C(=O)CCCCCCCCCCNC(=O)[C@H]([C@@H](C)CC)n3cc(CCCCCN)nn3)CC2)nc(N2CCN(C(=O)CCCCCCCCCCNC(=O)[C@H](CO)n3cc(CCCCCN)nn3)CC2)n1	.	-2	.	-15	0	.
Cc1cc(NC(=O)CSc2nnc(C3COc4ccccc4O3)n2N)no1 (stereo not given)	0	-22	-2	-13	0	44*
CC(=O)N1[C@@H](CO)[C@@H](c2ccc(-c3cccc(F)c3)cc2)[C@@H]1CNCC1CCC1	.	.	9	.	.	.
CC(C)N1CCCCC(NC(=O)c2ccc(-c3ccccc3)cc2)C1=O (stereo not given)	.	.	5	.	.	.
Nc1nc(CCOc2ccc(F)cc2)cs1	-3	.	-3	.	0	40*
CCN(C(=O)c1ccccc1)c1ccc([N+](=O)[O-])cc1	-2	14	0	-2	0	-2
Cc1ccc2oc(=O)c3cnn(CC(=O)NCCc4ccsc4)c3c2c1	22*	12	10	5	1	-14
CCCCCCCCCC[n+]1cccc2c3ccccc3ccc21	0	.	-7	.	1	50*
CCOC(=O)c1ccc(NC(=O)Nc2ccc(Cl)cn2)cc1	-3	2	-1	-9	0	36*
Cc1cccc(NS(=O)(=O)c2cc(NC(=O)CC(=O)c3ccc([N+](=O)[O-])cc3)ccc2C)c1	.	.	.	.	.	35*
C=Cc1c(C)/c2[n-]/c1=C\c1[n-]c(c(CC)c1C)/C=c1\[n-]c3c(c1C)C(=O)C(C(=O)O)C=3c1[n-]c(c(C)c1CCC(=O)O)\C=2.[Cu] (stereo not given)	.	.	-37	.	.	.
COc1ccc(CNC(=O)c2noc(C)c2[N+](=O)[O-])cc1	-3	7	-2	11	0	33*
Cc1ccc(C(=O)OCC(=O)c2cc(C)n(CC3CCCO3)c2C)cc1 (stereo not given)	-1	12	-5	9	0	59*
COc1ccc(C(=O)Nc2nnc(-c3ccccc3)s2)cc1	4	.	21	.	0	.
CCCCCn1c(SCC(=O)c2ccccc2)nc2cc(C(=O)NCc3ccco3)ccc2c1=O	1	.	-3	.	0	-10
O=C(NCc1nc2ccccc2[nH]1)C1CCCCC1	1	11	-4	-5	0	78*
SMILES	PG9 Ab binder	ZTA DNA inh	Rev-erbA mod	EBNA-1 inh	aDG glyco act	p47phox inh
COc1ccc(-c2cc3ccccc3oc2=O)cc1NC(=O)c1ccc([N+](=O)[O-])o1	-3	8	-17	12	0	40*
NC(=O)c1cn(-c2ccccc2)nc1-c1cc2ccccc2oc1=O	0	0	-2	9	0	-4
C[C@H]1C2CC(OC(=O)Nc3cccc(F)c3)C(C2)[C@H]2CCCCN21 (stereo not given in full)	.	.	3	.	.	.
CC(C)OCCCNc1nc2c(-c3ccccc3)nnn2c2ccccc12	.	10	.	0	.	-12
COc1ccc(C(=O)/C=C/C(=O)N(CC(=O)NC2CCCCC2)Cc2ccccc2)c(O)c1	1	.	1	.	0	30*
CCOC(=O)c1cnc(SC)nc1N	-1	5	-2	-3	0	109*
Cc1ccc(C(C(=O)NCc2ccco2)N(Cc2ccco2)C(=O)CNC(=O)c2ccco2)cc1 (stereo not given)	2	9	-7	-1	0	67*
COc1ccc(CSc2nnc(SCC(=O)Nc3ccccc3-c3ccccc3)s2)cc1	.	.	-4	.	.	.
COC(=O)C1CN(C2CCCC2)CCS(=O)(=O)N1Cc1ccccc1 (stereo not given)	.	.	-4	.	.	.
CCCCNC1=CC(=O)C(=O)c2ccccc21	-6	-3	-3	2	6.9*	6
CNc1nc(-c2ccccc2)[n+](-c2ccc(C)cc2)s1	-2	3	-1	-7	0	94*
S=C(Nc1ccc(Cl)cc1)OC1CCC12CCC(c1ccccc1)CC2 (stereo not given)	.	.	-1	.	.	.
O=C(C1CCCN1S(=O)(=O)c1cccs1)N1CCc2ccccc2C1 (stereo not given)	.	.	2	.	.	.
CN1CCN(CCCNC(=O)c2ccc(/C=C3\Oc4ccccc4N(Cc4ccccc4F)C3=O)cc2)CC1	4	23	-6	4	4	.
CCCCNC(=O)Cn1c2c(c(-c3ccccc3Cl)cc1=O)CCC2	2	5	0	5	0	81*
CCC(=O)N1CCc2cc(Br)c(S(=O)(=O)NCCCN(CC)Cc3ccccc3)cc21	.	.	-2	.	.	.
CN(C)/C=N/C(=S)Nc1ccc(Cl)cc1	-1	16	-5	3	0	-13
O=C1C=C(Nc2ccccc2)c2ccccc2C1=O	-18	.	3	.	11*	7
O=S(=O)(NCC1CCCO1)c1ccc(-c2ccc(S(=O)(=O)NCC3CCCO3)cc2)cc1 (stereo not given)	1	11	-1	-3	7.4*	1
